Test results taken from PubChem BioAssay (NCI).
Compounds without any hit were thinned out: in the full panel of roughly 83,000, 20% have a hit.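 Single-dose data. Exposure time 48 hours. Values below 10 considered active.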 A number with no mark means an inactive call. Activity calls are given as the source filed them.

What was measured:
Test in all cases: NCI-60 one-dose screen, 48 h (100 = growth as untreated, 0 = no growth, -100 = all killed)
[1] = test system: NCI-H226 lung; details: 10 µM
[2] = test system: NCI-H322M lung; details: 10 µM
[3] = test system: HOP-62 NSCLC; details: 10 µM
[4] = test system: NCI-H460 lung; details: 10 µM
[5] = test system: NCI-H522 lung; details: 10 µM
[6] = test system: A549/ATCC NSCLC; details: 10 µM
[7] = test system: COLO 205 colon; details: 10 µM
[8] = test system: DU-145 prostate; details: 10 µM
[9] = test system: SF-268 CNS; details: 10 µM
[10] = test system: SF-295 CNS; details: 10 µM
[11] = test system: SF-539 CNS; details: 10 µM
[12] = test system: UACC-257 melanoma; details: 10 µM
[13] = test system: HT29 colon; details: 10 µM
[14] = test system: SNB-75 CNS; details: 10 µM
[15] = test system: U251 CNS; details: 10 µM
[16] = test system: PC-3 prostate; details: 10 µM
[17] = test system: SK-MEL-5 melanoma; details: 10 µM
[18] = test system: UACC-62 melanoma; details: 10 µM
[19] = test system: SK-MEL-2 melanoma; details: 10 µM
[20] = test system: HL-60(TB) leukemia; details: 10 µM unless noted

With `COc1ccc2cc([C@H](C)C(=O)[Se]CCC#N)ccc2c1` the growth [1] was -49.9% (active), the growth [2] was -21.6% (active) and the growth [3] was -81.2% (active). The growth [4] was -27.2% (active), the growth [5] was -95.6% (active) and the growth [6] was -64.9% (active). For the same compound, the growth [7] was -71% (active), the growth [8] was -76.4% (active) and the growth [9] was -45.8% (active). For the same compound, the growth [10] was -70.3% (active), the growth [11] was -67.3% (active) and the growth [12] was -76.9% (active). For the same compound, the growth [13] was -49.3% (active), the growth [14] was -46.8% (active) and the growth [15] was -95.3% (active). The growth [16] was -10.1% (active), the growth [17] was -70.4% (active) and the growth [18] was -67.7% (active). The growth [19] was -42.1% (active) and the growth [20] was -42.5% (active).

For `C=CC[Se]C(=O)c1ccc(C(=O)[Se]CC=C)s1`, the growth [1] was -40.1% (active), the growth [2] was -63.7% (active) and the growth [3] was -70.9% (active). For the same compound, the growth [4] was -53.2% (active), the growth [5] was -95.5% (active) and the growth [6] was 1.38% (active). For the same compound, the growth [7] was -64.7% (active), the growth [8] was -92.8% (active) and the growth [9] was -39.4% (active). For the same compound, the growth [10] was -52.5% (active), the growth [11] was -97% (active) and the growth [12] was -78.4% (active). The growth [13] was -7.14% (active), the growth [14] was -96.8% (active) and the growth [15] was -86.2% (active). The growth [16] was -58.2% (active), the growth [17] was -70.8% (active) and the growth [18] was -22.8% (active). For the same compound, the growth [19] was -65.6% (active) and the growth [20] was -31.6% (active).

`COc1cc(OC)c(/C=C/C(=O)c2nc3ccccc3n2Cc2ccc(F)cc2)c(OC)c1` was tested, and the growth [1] was 72.8%, the growth [2] was 104% and the growth [3] was 58.9%. It also gave a growth [4] of 58.9%, a growth [5] of 79.6% and a growth [6] of 88.6%. For the same compound, the growth [7] was 108%, the growth [8] was 92.1% and the growth [9] was 72.1%. For the same compound, the growth [10] was 75.7%, the growth [11] was 60.9% and the growth [12] was 98.3%. The growth [13] was 90.2%, the growth [14] was 0.098% (active) and the growth [15] was 101%. It also gave a growth [16] of 71%, a growth [17] of 88.6% and a growth [18] of 62.5%. It also gave a growth [19] of 104% and a growth [20] of 67.7%.

`COC(=O)C[C@](O)(CCC(C)C)C(=O)O[C@@H]1C(OC)=C[C@]23CCCN2CCc2cc4c(cc2[C@H]13)OCO4` was tested, and the growth [1] was -55.1% (active), the growth [2] was -25.1% (active) and the growth [3] was -50.4% (active). The growth [4] was -20.6% (active), the growth [5] was -80.7% (active) and the growth [6] was -27.1% (active). For the same compound, the growth [7] was -84.7% (active), the growth [8] was -26.7% (active) and the growth [9] was -21.3% (active). The growth [10] was -35.5% (active), the growth [11] was -77.1% (active) and the growth [12] was -66.7% (active). The growth [13] was -62.1% (active), the growth [14] was -32.9% (active) and the growth [15] was -27.3% (active). For the same compound, the growth [16] was -19% (active), the growth [17] was -95.4% (active) and the growth [18] was -92.5% (active). For the same compound, the growth [19] was -85.9% (active) and the growth [20] was -31% (active).

For `COc1ccc(OC)c(/C=C/C(=O)c2nc3ccccc3n2Cc2ccc(F)cc2)c1`, the growth [1] was -42.4% (active), the growth [2] was 6.69% (active) and the growth [3] was -40.4% (active). The growth [4] was -30.9% (active), the growth [5] was -52.4% (active) and the growth [6] was 8.34% (active). For the same compound, the growth [7] was -58.3% (active), the growth [8] was 4.91% (active) and the growth [9] was 14.8%. The growth [10] was -21.3% (active), the growth [11] was -80.4% (active) and the growth [12] was 15.3%. For the same compound, the growth [13] was -44.7% (active), the growth [14] was 15.4% and the growth [15] was -74% (active). The growth [16] was 0.247% (active), the growth [17] was -21.1% (active) and the growth [18] was -57.6% (active). The growth [19] was -28.2% (active) and the growth [20] was -11.3% (active).

For `N#C[Se]CC(=O)Nc1cccc(C(F)(F)F)c1`, the growth [1] was -37.7% (active), the growth [2] was -19.6% (active) and the growth [3] was -57.6% (active). For the same compound, the growth [4] was -9.31% (active), the growth [5] was -70.2% (active) and the growth [6] was -50.4% (active). For the same compound, the growth [7] was -1.16% (active), the growth [8] was -13% (active) and the growth [9] was 2.88% (active). The growth [10] was -72.7% (active), the growth [11] was -91% (active) and the growth [12] was -33.3% (active). The growth [13] was -31.9% (active), the growth [14] was -23.5% (active) and the growth [15] was -48.4% (active). For the same compound, the growth [16] was 26.8%, the growth [17] was -73.4% (active) and the growth [18] was -77.4% (active). The growth [19] was -31.1% (active) and the growth [20] was 0.147% (active).

With `COc1cc(OC)c(S(=O)(=O)N(CCCl)CCCl)cc1C(=O)/C=C/c1cc(OC)c(OC)c(OC)c1` the growth [1] was 7.87% (active), the growth [2] was 12.9% and the growth [3] was -5.79% (active). The growth [4] was 1.08% (active), the growth [5] was -69.1% (active) and the growth [6] was 3.9% (active). The growth [7] was -89.8% (active), the growth [8] was -30.3% (active) and the growth [9] was 2.74% (active). For the same compound, the growth [10] was 0.899% (active), the growth [11] was -74.1% (active) and the growth [12] was -60% (active). The growth [13] was -58.7% (active), the growth [14] was -78.2% (active) and the growth [15] was -79.6% (active). The growth [16] was 10.3%, the growth [17] was -71.3% (active) and the growth [18] was -33.9% (active). For the same compound, the growth [19] was -94.5% (active) and the growth [20] was -25.8% (active).

Work on `CCCCCCCCc1ccc(C(=O)Nc2ccc(C)cc2C(=O)O)cc1` yielded a growth [20] of 92.2%.

`CCCCCCCCc1ccc(C(=O)Nc2cccc(P(=O)(O)O)c2)cc1` gave a growth [20] of 101%.

For `N/C(=N\c1nc2ccccc2s1)NC(=O)Nc1ccccc1F`, the growth [20] was -5.29% (active).

`COc1c2c(c(Br)c3c1C(CCc1ccccc1)N(C)CC3)OCO2` (stereo not given) showed a growth [20] of 14.1%.

With `COc1cc(/C=C/C(=O)c2cnn(-c3cc(=O)[nH]c4ccc(Br)cc34)c2C)cc(OC)c1OC` the growth [20] was -19.6% (active).
